About 7,900 targets were measured; listed, in parts, are those with a hit and a random draw of the rest. About 0.6% of all pairs of compound and target were hits. Values without a mark were called inactive.
Legend:
Test in all cases: log2 fold change, soluble protein after heating vs DMSO (PISA); higher = thermal stabilisation; K562 cells, 10 uM, 30 min; active = over 0.2 and 3.5 SD of the protein, either way, in both replicates (recomputed)
[1] = compound: C#Cc1cccc(Nc2ncnc3cc(OCCOC)c(OCCOC)cc23)c1 [erlotinib]
Outline: (§1)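 Thermal stability values are relative to control samples and come from duplicates. They are expressed as log2 fold changes. For measurement, K562 cells (2×10^6 cells/mL) received 10 μM compound for 30 min, and aliquots were heated for 3 min over 48°C-58°C, pooled, and extracted at 4°C in PBS with 0.5% NP-40. Soluble protein, the supernatant after 21,000xg for 90 min, was quantified by TMTpro 16plex LC-MS/MS with equalised channel sums.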

[2] = compound: C/C(=N\NC(=O)C1=CC(=CC=C1)S(=O)(=O)N2CCOCC2)/C3=C(C=CC(=C3)Cl)O
Outline: as §1

[3] = compound: C1=CC(=C(C=C1Cl)C2=NC3=NC=CN=C3C(=N2)NC4=CC=NC=C4)F
Outline: as §1

[4] = compound: C1=CC(=CC=C1C2=NC3=C(N2)C=C(C=C3)C(=O)N)OC4=CC=C(C=C4)Cl
Outline: as §1

[5] = compound: C1=CC2=C(C=CC(=C2)/C=C\3/C(=O)NC(=NCC4=CC=CS4)S3)N=C1
Outline: as §1

[6] = compound: C1=CC2=NC=CN=C2C=C1/C=C/3\C(=O)NC(=O)S3
Outline: as §1

[7] = compound: C1=CC=C(C=C1)C2=NC(=C(N2)C3=CC=NC=C3)C4=CC(=C(C=C4)Cl)O
Outline: as §1

[8] = compound: C1=CC=C2C(=C1)C3=NNC4=CC=CC(=C43)C2=O
Outline: as §1

[9] = compound: C1CCN(C1)C(=O)NC2=CC=CC(=C2)NC3=NC=C(C(=N3)NCCC4=CN=CN4)Br
Outline: as §1

[10] = compound: C1CN(CCC1(CC2=CC=C(C=C2)Cl)N)C3=NC=NC4=C3C=CN4
Outline: as §1

[11] = compound: C1COCCN1CCN2C3=CC=CC=C3N=C2NC(=O)C4=CC(=CC=C4)[N+](=O)[O-] [IRAK-1-4 Inhibitor I]
Outline: as §1

[12] = compound: C=CC(=O)N1CCC[C@@H](n2nc(-c3ccc(Oc4ccccc4)cc3)c3c(N)ncnc32)C1 [ibrutinib]
Outline: as §1

[13] = compound: CC(=O)c1cnc2ccc(-c3cc(Cl)c(O)c(Cl)c3)nc2c1N[C@H]1CC[C@H](CN(C)C)CC1
Outline: as §1

[14] = compound: CC(C)(C)Cn1c(N)nc2ccc(-c3[nH]c(C(C)(C)C)nc3-c3ccc(F)cc3)nc21 [ralimetinib]
Outline: as §1

[15] = compound: CC(C)(O)CC(=O)NCCn1ccc2ncnc(Nc3ccc(Oc4cccc(C(F)(F)F)c4)c(Cl)c3)c21
Outline: as §1

[16] = compound: CC(C)C1=C2N=C(C=C(N2N=C1)NCC3=CC=CC=C3)NCCCCCCN
Outline: as §1

[17] = compound: CC(C)C[C@@H](C=O)NC(=O)[C@H](CC(C)C)NC(=O)[C@H](CC(C)C)NC(=O)OCc1ccccc1
Outline: as §1

[18] = compound: CC(C)N(C[C@H]1O[C@@H](n2cnc3c(N)ncnc32)[C@H](O)[C@@H]1O)[C@H]1C[C@@H](CCc2nc3cc(C(C)(C)C)ccc3[nH]2)C1 [pinometostat]
Outline: as §1

[19] = compound: CC1=C(C(CC(=O)N1)C2=CC=C(C=C2)C(F)(F)F)C(=O)NC3=C(C=C4C(=C3)C=NN4)F
Outline: as §1

[20] = compound: CC1=C(C2=C(C=C1)C(=O)C3=CC=CC=C3N2CCCN)C
Outline: as §1

Chain of UniProt Q9H6V9 (Q9H6V9 whole entry, looked up): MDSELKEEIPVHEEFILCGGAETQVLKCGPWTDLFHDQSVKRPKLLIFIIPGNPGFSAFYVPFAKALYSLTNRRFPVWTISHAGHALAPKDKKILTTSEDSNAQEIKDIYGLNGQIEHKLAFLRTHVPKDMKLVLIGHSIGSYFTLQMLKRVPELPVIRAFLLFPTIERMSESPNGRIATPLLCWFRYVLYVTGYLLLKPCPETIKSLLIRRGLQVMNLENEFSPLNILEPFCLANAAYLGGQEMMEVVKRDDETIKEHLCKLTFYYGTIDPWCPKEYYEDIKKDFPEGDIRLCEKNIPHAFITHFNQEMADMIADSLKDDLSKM
Chain of UniProt Q9BRT3 (Q9BRT3 whole entry, looked up): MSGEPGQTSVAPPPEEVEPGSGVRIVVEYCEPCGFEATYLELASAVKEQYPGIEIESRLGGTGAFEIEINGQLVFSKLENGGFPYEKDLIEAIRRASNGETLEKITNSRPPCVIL
Chain of UniProt P43362 (P43362 whole entry, looked up): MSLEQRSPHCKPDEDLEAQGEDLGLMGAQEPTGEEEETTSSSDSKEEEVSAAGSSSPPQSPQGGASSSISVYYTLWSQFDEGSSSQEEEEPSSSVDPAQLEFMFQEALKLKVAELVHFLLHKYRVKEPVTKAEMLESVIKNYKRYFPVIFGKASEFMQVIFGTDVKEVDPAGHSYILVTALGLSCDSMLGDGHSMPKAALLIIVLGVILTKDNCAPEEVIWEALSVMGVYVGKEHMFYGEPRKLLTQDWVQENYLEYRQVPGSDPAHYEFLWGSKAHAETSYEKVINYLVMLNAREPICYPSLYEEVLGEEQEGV
Chain of UniProt O95232 (O95232 whole entry, looked up): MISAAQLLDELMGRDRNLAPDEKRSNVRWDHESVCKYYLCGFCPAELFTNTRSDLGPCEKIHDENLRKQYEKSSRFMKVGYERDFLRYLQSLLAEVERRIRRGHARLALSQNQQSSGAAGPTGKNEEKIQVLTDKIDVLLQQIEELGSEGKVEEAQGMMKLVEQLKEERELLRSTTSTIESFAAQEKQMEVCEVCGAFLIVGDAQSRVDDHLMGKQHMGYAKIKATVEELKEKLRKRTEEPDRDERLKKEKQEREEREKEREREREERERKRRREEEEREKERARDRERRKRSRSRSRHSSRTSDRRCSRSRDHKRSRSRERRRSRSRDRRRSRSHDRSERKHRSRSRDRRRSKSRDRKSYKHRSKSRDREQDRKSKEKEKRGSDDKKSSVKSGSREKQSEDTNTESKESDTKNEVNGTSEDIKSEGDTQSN
Chain of UniProt Q96PC5 (Q96PC5 whole entry, looked up): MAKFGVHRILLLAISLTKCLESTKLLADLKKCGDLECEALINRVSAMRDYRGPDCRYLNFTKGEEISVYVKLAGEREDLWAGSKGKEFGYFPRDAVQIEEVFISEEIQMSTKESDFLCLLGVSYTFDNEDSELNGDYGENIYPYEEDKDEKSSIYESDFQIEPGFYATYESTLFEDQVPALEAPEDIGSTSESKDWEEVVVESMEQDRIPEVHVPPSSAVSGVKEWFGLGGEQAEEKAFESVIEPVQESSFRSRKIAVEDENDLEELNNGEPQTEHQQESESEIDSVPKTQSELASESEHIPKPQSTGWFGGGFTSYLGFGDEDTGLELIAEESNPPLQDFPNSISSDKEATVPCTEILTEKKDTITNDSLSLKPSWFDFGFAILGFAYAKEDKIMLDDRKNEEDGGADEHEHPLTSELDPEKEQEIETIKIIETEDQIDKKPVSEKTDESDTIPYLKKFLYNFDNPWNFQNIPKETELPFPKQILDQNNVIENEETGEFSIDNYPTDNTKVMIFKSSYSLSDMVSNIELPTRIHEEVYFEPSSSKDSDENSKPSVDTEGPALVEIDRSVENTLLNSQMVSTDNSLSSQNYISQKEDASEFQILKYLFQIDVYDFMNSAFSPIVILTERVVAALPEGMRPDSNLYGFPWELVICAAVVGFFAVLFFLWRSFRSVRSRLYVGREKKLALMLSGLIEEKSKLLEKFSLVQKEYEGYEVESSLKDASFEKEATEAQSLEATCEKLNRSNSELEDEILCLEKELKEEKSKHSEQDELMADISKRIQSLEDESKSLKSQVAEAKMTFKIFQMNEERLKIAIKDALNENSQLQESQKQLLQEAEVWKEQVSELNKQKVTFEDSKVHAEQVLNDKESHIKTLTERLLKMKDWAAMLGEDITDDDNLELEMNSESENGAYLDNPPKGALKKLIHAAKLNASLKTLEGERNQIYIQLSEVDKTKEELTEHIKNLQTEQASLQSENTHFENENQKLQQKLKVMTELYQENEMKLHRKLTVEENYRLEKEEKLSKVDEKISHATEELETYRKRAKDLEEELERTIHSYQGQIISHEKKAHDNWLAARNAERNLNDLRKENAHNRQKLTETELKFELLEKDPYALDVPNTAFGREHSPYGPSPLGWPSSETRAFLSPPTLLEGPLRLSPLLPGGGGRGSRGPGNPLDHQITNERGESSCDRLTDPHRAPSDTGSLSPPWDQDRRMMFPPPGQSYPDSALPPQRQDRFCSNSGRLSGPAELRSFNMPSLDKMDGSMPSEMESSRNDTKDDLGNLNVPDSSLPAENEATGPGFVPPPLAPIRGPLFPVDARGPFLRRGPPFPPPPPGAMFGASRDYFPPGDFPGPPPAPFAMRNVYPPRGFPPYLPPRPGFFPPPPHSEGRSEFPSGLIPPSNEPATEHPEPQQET
Chain of UniProt Q9Y496 (Q9Y496 whole entry, looked up): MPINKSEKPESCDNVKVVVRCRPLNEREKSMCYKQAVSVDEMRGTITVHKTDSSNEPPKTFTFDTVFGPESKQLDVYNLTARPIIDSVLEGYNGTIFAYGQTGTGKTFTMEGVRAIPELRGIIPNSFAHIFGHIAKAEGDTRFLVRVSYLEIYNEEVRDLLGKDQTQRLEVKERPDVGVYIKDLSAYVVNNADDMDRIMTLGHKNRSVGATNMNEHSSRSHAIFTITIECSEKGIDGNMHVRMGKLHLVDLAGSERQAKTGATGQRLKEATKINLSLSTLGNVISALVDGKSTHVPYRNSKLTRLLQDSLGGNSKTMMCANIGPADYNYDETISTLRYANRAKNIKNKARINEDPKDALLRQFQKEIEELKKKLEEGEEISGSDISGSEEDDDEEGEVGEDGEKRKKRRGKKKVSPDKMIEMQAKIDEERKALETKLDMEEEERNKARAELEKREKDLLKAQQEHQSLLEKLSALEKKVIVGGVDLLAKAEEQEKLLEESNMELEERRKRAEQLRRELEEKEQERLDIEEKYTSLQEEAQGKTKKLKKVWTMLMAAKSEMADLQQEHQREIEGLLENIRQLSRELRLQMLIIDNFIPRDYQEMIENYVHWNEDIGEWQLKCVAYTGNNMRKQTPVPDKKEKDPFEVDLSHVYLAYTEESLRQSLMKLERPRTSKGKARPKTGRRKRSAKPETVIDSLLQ
Chain of UniProt Q8WV07 (Q8WV07 whole entry, looked up): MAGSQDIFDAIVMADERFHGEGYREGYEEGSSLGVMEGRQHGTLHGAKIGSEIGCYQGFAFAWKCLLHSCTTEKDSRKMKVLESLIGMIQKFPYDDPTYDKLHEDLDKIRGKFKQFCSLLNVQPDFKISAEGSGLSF
Chain of UniProt Q9UPY8 (Q9UPY8 whole entry, looked up): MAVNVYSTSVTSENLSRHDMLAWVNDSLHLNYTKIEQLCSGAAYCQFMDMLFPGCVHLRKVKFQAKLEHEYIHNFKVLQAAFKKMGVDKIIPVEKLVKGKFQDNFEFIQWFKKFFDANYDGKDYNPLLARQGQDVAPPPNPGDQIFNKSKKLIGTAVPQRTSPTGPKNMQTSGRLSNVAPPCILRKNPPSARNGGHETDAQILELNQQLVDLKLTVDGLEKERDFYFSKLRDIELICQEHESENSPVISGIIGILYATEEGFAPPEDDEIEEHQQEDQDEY
Chain of UniProt P18065 (P18065 whole entry, looked up): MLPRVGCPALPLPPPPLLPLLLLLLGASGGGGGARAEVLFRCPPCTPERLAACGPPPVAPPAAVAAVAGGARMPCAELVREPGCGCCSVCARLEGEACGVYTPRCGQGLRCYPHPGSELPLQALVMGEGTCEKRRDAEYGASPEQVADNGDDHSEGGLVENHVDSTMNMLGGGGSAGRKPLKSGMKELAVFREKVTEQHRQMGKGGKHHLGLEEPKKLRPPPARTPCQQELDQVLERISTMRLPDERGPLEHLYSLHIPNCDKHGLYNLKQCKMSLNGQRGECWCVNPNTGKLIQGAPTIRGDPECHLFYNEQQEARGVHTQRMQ
Chain of UniProt Q9UBF1 (Q9UBF1 whole entry, looked up): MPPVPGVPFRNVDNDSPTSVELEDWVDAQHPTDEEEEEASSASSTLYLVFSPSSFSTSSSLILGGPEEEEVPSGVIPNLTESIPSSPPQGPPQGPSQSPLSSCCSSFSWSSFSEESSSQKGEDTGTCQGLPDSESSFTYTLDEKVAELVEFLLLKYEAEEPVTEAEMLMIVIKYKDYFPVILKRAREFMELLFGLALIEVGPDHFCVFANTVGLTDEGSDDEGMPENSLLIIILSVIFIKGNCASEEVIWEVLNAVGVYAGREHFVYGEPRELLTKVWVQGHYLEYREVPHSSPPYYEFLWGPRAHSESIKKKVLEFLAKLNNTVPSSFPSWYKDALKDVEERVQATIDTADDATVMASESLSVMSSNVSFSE
Chain of UniProt P22692 (P22692 whole entry, looked up): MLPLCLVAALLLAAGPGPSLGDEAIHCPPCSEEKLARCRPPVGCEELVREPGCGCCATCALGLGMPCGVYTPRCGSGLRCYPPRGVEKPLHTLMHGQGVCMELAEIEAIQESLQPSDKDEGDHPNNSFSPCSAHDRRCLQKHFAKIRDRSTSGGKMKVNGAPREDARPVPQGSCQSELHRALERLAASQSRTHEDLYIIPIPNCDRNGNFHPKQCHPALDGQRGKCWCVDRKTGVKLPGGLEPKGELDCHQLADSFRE

Target | log2 fold change [1] | log2 fold change [2] | log2 fold change [3] | log2 fold change [4] | log2 fold change [5] | log2 fold change [6] | log2 fold change [7] | log2 fold change [8] | log2 fold change [9] | log2 fold change [10] | log2 fold change [11] | log2 fold change [12] | log2 fold change [13] | log2 fold change [14] | log2 fold change [15] | log2 fold change [16] | log2 fold change [17] | log2 fold change [18] | log2 fold change [19] | log2 fold change [20]
LTO1 (UniProt Q8WV07) | -0.095 | 0.072 | 0.032 | 0.059 | 0.002 | 0.089 | -0.035 | -0.052 | -0.032 | 0.169 | -0.028 | 0.037 | 0.061 | 0.028 | 0.011 | -0.017 | 0 | -0.028 | 0.04 | 0.041
MAPRE3 (UniProt Q9UPY8) | -0.039 | 0.252 (active) | 0.076 | 0.003 | -0.013 | 0.042 | -0.05 | 0 | 0.035 | -0.01 | 0.027 | -0.044 | -0.003 | -0.142 | -0.049 | -0.079 | -0.033 | 0.019 | 0.01 | -0.029
MIEN1 (UniProt Q9BRT3) | 0.023 | 0.048 | 0.046 | -0.02 | 0.033 | 0.099 | 0.035 | -0.065 | 0.024 | -0.076 | 0.105 | -0.029 | -0.051 | -0.075 | -0.091 | 0.074 | -0.036 | 0.019 | 0.004 | 0.045
KNTC1 (UniProt P50748) | 0.102 | 0.068 | 0.029 | -0.039 | 0.019 | 0.034 | -0.065 | -0.012 | 0.001 | -0.004 | -0.084 | -0.028 | 0.058 | -0.007 | 0.012 | -0.157 | 0.039 | 0.095 | -0.02 | -0.008
LUC7L3 (UniProt O95232) | 0.011 | 0.033 | -0.018 | 0.042 | -0.093 | -0.02 | -0.043 | -0.104 | -0.002 | -0.037 | -0.123 | -0.037 | -0.409 (active) | -0.024 | 0.024 | -0.04 | 0.007 | -0.023 | -0.013 | 0.109
MAGEC2 (UniProt Q9UBF1) | -0.026 | 0.024 | -0.099 | -0.018 | -0.003 | 0.03 | -0.011 | -0.004 | -0.022 | 0.051 | -0.003 | -0.02 | 0.108 | 0.093 | 0.058 | -0.059 | 0.05 | -0.003 | -0.035 | -0.318 (active)
ITPRIP (UniProt Q8IWB1) | 0.012 | -0.086 | 0.052 | 0.034 | -0.05 | 0.01 | -0.085 | -0.094 | -0.02 | 0.012 | -0.063 | 0.059 | -0.013 | 0.005 | 0.007 | -0.074 | 0.082 | -0.005 | -0.001 | 0.022
MIA2 (UniProt Q96PC5) | 0.01 | 0.044 | 0.04 | -0.044 | -0.033 | 0.035 | 0.021 | -0.092 | 0.003 | 0.041 | -0.036 | 0.008 | -0.059 | -0.003 | 0.03 | -0.155 | 0.035 | 0.043 | 0.077 | 0.032
MARK2 (UniProt E9PC69) | 0.12 | 0.091 | 0.043 | -0.042 | 0.115 | -0.1 | -0.014 | -0.756 (active) | -0.227 | -0.126 | -0.156 | -0.047 | -2.09 (active) | 0.031 | -0.047 | -0.581 | 0.049 | 0.078 | 0.077 | 0.034
KIF3A (UniProt Q9Y496) | -0.222 | -0.06 | -0.069 | -0.122 | -0.049 | 0.034 | -0.062 | -0.025 | -0.011 | -0.067 | 0.04 | -0.016 | 0.034 | 0.085 | -0.151 | -0.336 | -0.065 | 0.051 | 0.087 | -0.081
IGFBP2 (UniProt P18065) | -0.074 | -0.023 | -0.146 | 0.3 | 0.054 | 0.03 | 0.09 | -0.209 | 0.065 | 0.039 | 0.196 | 0.09 | 0.166 | -0.115 | -0.063 | -0.137 | 0.008 | -0.192 | 0.254 | -0.159
IGFBP4 (UniProt P22692) | -0.03 | -0.14 | 0.023 | 0.093 | -0.124 | 0.178 | -0.051 | -0.217 | 0.108 | 0.076 | 0.011 | -0.015 | 0.171 | -0.04 | 0.047 | 0.028 | 0.054 | 0.032 | 0.034 | -0.09
MAGEA9 (UniProt P43362) | 0.05 | 0.032 | 0.001 | 0.076 | -0.07 | 0.074 | -0.021 | -0.058 | -0.191 | 0.018 | 0.008 | -0.094 | 0.101 | 0 | 0.031 | -0.256 | 0.087 | 0.009 | 0.057 | -0.49 (active)
LDAH isoform 2 (UniProt Q9H6V9) | 0.116 | 0.052 | -0.101 | -0.041 | 0.047 | 0 | 0.018 | 0 | 0.06 | -0.006 | 0.039 | 0.066 | -0.039 | 0.077 | 0.464 (active) | -0.286 (active) | 0.019 | 0 | -0.053 | 0.073
MAGI1 (UniProt Q96QZ7) | -0.022 | 0 | -0.083 | 0.049 | -0.008 | 0.018 | -0.015 | -0.016 | 0.012 | -0.047 | 0 | 0.057 | -0.071 | 0.014 | 0.032 | -0.009 | 0.01 | 0.025 | -0.016 | 0.07

Reference: the supplement of paper PMC10849652
